In PubChem BioAssay (NCI):
The panel holds about 83,000 compounds, 20% with a hit somewhere; the sample as a whole holds those more often.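 Cells were grown in 96-well plates and exposed to the test compound at a single concentration for 48 hours; results are reported as percent growth, with values below 10 considered active.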 Active and inactive are the calls of the source.

These compounds were tested on MALME-3M melanoma (assay: NCI-60 one-dose screen, 48 h (100 = growth as untreated, 0 = no growth, -100 = all killed)). Conditions: 10 µM unless noted.
`COCc1c(-c2ccc(NC(=O)Nc3cc(C(F)(F)F)ccc3F)c(F)c2)c2c(N)ncnn2c1CN1CCOCC1` was tested, and the growth was -37% (active).
In the case of `COC(=O)[C@@H](NC(=O)[C@@H](OC)[C@@H]1Cc2cc3cc(OC4CC(OC5CC(O)C(O)C(C)O5)C(O)C(C)O4)c(C)c(O)c3c(O)c2C(=O)[C@H]1OC1CC(OC2CC(OC3CC(C)(O)C(O)C(C)O3)C(O)C(C)O2)C(O)C(C)O1)C(C)C` (stereo partly specified), the growth was -12.3% (active).
For `Cc1ccc(Nc2nccc(N(C)c3ccc4c(C)n(C)nc4c3)n2)cc1S(N)(=O)=O`, the growth was 2.35% (active).
With `CCN(CCO)CCCOc1ccc2c(Nc3cc(CC(=O)Nc4cccc(F)c4)[nH]n3)ncnc2c1` the growth was -17.5% (active).
In the case of `COc1ccc(Cc2cc(-c3ccccc3C)n[nH]c2=O)cc1`, the growth was 154% (inactive).
For `Clc1ccc(C(Cn2ccnc2)OCc2ccsc2Cl)c(Cl)c1` (stereo unspecified), the growth was 65.8% (inactive).
`COc1ccc(/C(C)=C(\c2ccc(Cl)cc2)c2ccc(OCCN3CCCCCC3)cc2)cc1` was tested, and the growth was 51.9% (inactive).
`CCCCCc1ccc(C)cc1OC(=O)CCl` was tested, and the growth was 90.9% (inactive).
With `COc1ccc(-c2ccc3ncc4c(c3c2)n(-c2ccc(N3CCNCC3)c(C(F)(F)F)c2)c(=O)n4C)cn1` the growth was -75.3% (active).
`COc1cc(OC)c(/C=C/S(=O)(=O)Cc2ccc(OC)c(NCC(=O)O)c2)c(OC)c1` was tested, and the growth was 54.6% (inactive).
In the case of `COC1CCC(N2C(=O)CNc3ncc(-c4ccc(C(C)(C)O)nc4)nc32)CC1` (stereo unspecified), the growth was -17.6% (active).
`C[C@@H](Oc1cc(-n2cnc3ccc(CN4CCN(C)CC4)cc32)sc1C(N)=O)c1ccccc1C(F)(F)F` was tested, and the growth was 21% (inactive).
`CN(c1ncccc1CNc1nc(Nc2ccc3c(c2)CC(=O)N3)ncc1C(F)(F)F)S(C)(=O)=O` was tested, and the growth was -14.4% (active).
With `COc1cc2nccc(Oc3ccc(NC(=O)Nc4cc(C)on4)c(Cl)c3)c2cc1OC` the growth was 20.4% (inactive).
`COc1cccc(Nc2ncnn3ccc(CN4CC[C@@H](N)[C@H](O)C4)c23)c1` was tested, and the growth was 86.4% (inactive).
In the case of `Cc1nc2cc(-c3nn(C(C)C)c4ncnc(N)c34)ccc2o1`, the growth was -38.7% (active).
For `C[C@@H](N)c1ccc(C(=O)Nc2ccnc3[nH]ccc23)cc1`, the growth was 75.1% (inactive).
For `NC(=O)c1c(OCc2c(F)cc(Br)cc2F)nsc1NC(=O)NCCCCN1CCCC1`, the growth was -79.8% (active).
In the case of `CC(=O)OC(C(=O)c1ccccc1)c1ccccc1` (stereo unspecified), the growth was 95.8% (inactive).
With `O=C1NC(=O)[C@@H](c2cn3c4c(cccc24)CCC3)[C@@H]1c1c[nH]c2ccccc12` the growth was 59.7% (inactive).
With `CCN(CC)c1cc2oc3cc(N)cc(=N)c-3nc2cc1C` the growth was 1.85% (active).
`CC(=O)C1CC(C)CCC1C(C)C` (stereo unspecified) was tested, and the growth was 126% (inactive).
With `CCN1CCN(Cc2ccc(-c3cc4c(N[C@H](C)c5ccccc5)ncnc4[nH]3)cc2)CC1` the growth was 1.62% (active).
For `O=c1[nH]c([C@@H]2CCCN2)nc2c1oc1ccc(Cl)cc12`, the growth was 64.2% (inactive).
With `C=CC(=O)Nc1cccc(Oc2nc(Nc3ccc(N4CCN(C)CC4)cc3)nc3ccsc23)c1` the growth was -84.2% (active).
With `CCS(=O)(=O)N1CCN(c2ccc(Nc3ncc(C(N)=O)c(NC4CC4)n3)cc2)CC1` the growth was 76.7% (inactive).
For `O=C(COc1ccc(/C=C2\Cc3ccc(Cl)cc3C2=O)cc1)Nc1nccs1`, the growth was 126% (inactive).
In the case of `CC(C)(C)c1cnc(CSc2cnc(NC(=O)C3CCNCC3)s2)o1`, the growth was -41.1% (active).
For `CS(=O)(=O)CCNCc1ccc(-c2ccc3ncnc(Nc4ccc(OCc5cccc(F)c5)c(Cl)c4)c3c2)o1`, the growth was -80.3% (active).
For `Cc1cc(O)cc(-c2c(-c3ccnc(-c4cccnc4)c3)cnn2C)c1`, the growth was 49.7% (inactive).
For `CN1CCN(c2nc(C3=C(c4c[nH]c5ccccc45)C(=O)NC3=O)c3ccccc3n2)CC1`, the growth was -12.8% (active).
For `CC(=O)NCC(=O)N1[C@@H]2CC[C@H]1c1ccc(Nc3ncc(C(F)(F)F)c(NC4CCC4)n3)cc12`, the growth was 46.3% [2.5 µM] (inactive).
In the case of `Cc1cc([C@@H](C)Nc2ccccc2C(=O)O)c2nc(N3CCOCC3)cc(=O)n2c1`, the growth was 40.7% (inactive).
With `Cc1cc(Oc2ccccc2)ccc1Nc1ncnc2ccc(-c3cnc(Cl)c(NS(C)(=O)=O)c3)cc12` the growth was 0.126% (active).
With `CCN(CC)CCNC(=O)c1c(C)[nH]c(/C=C2\C(=O)Nc3ccc(F)cc32)c1C` the growth was -82.6% (active).
In the case of `O=C(Nc1cnn2ccc(N3CCC[C@@H]3c3cc(F)ccc3F)nc12)N1CC[C@H](O)C1`, the growth was 114% (inactive).
In the case of `COc1ccc(F)c(F)c1C(=O)c1cnc(NC2CCN(S(C)(=O)=O)CC2)nc1N`, the growth was -28.3% (active).
With `CN1C/C=C\CCOc2cccc(c2)-c2ccnc(n2)Nc2cccc(c2)C1` the growth was -79.4% (active).

These compounds were tested on MDA-MB-231 breast in the same assay as above. Conditions: 10 µM unless noted.
With `COCc1c(-c2ccc(NC(=O)Nc3cc(C(F)(F)F)ccc3F)c(F)c2)c2c(N)ncnn2c1CN1CCOCC1` the growth was -50% (active).
With `COC(=O)[C@@H](NC(=O)[C@@H](OC)[C@@H]1Cc2cc3cc(OC4CC(OC5CC(O)C(O)C(C)O5)C(O)C(C)O4)c(C)c(O)c3c(O)c2C(=O)[C@H]1OC1CC(OC2CC(OC3CC(C)(O)C(O)C(C)O3)C(O)C(C)O2)C(O)C(C)O1)C(C)C` (stereo partly specified) the growth was 10.9% (inactive).
In the case of `Cc1ccc(Nc2nccc(N(C)c3ccc4c(C)n(C)nc4c3)n2)cc1S(N)(=O)=O`, the growth was -2.02% (active).
`CCN(CCO)CCCOc1ccc2c(Nc3cc(CC(=O)Nc4cccc(F)c4)[nH]n3)ncnc2c1` was tested, and the growth was 39.4% (inactive).
In the case of `COc1ccc(Cc2cc(-c3ccccc3C)n[nH]c2=O)cc1`, the growth was 84.6% (inactive).
In the case of `Clc1ccc(C(Cn2ccnc2)OCc2ccsc2Cl)c(Cl)c1` (stereo unspecified), the growth was 70.9% (inactive).
With `COc1ccc(/C(C)=C(\c2ccc(Cl)cc2)c2ccc(OCCN3CCCCCC3)cc2)cc1` the growth was 57.4% (inactive).
In the case of `CCCCCc1ccc(C)cc1OC(=O)CCl`, the growth was 110% (inactive).
For `COc1ccc(-c2ccc3ncc4c(c3c2)n(-c2ccc(N3CCNCC3)c(C(F)(F)F)c2)c(=O)n4C)cn1`, the growth was -77.4% (active).
In the case of `COc1cc(OC)c(/C=C/S(=O)(=O)Cc2ccc(OC)c(NCC(=O)O)c2)c(OC)c1`, the growth was 39.7% (inactive).
For `COC1CCC(N2C(=O)CNc3ncc(-c4ccc(C(C)(C)O)nc4)nc32)CC1` (stereo unspecified), the growth was 14.2% (inactive).
In the case of `C[C@@H](Oc1cc(-n2cnc3ccc(CN4CCN(C)CC4)cc32)sc1C(N)=O)c1ccccc1C(F)(F)F`, the growth was 27.2% (inactive).
`CN(c1ncccc1CNc1nc(Nc2ccc3c(c2)CC(=O)N3)ncc1C(F)(F)F)S(C)(=O)=O` was tested, and the growth was 3.93% (active).
In the case of `COc1cc2nccc(Oc3ccc(NC(=O)Nc4cc(C)on4)c(Cl)c3)c2cc1OC`, the growth was 10% (inactive).
`COc1cccc(Nc2ncnn3ccc(CN4CC[C@@H](N)[C@H](O)C4)c23)c1` was tested, and the growth was 31.3% (inactive).
With `Cc1nc2cc(-c3nn(C(C)C)c4ncnc(N)c34)ccc2o1` the growth was -9.12% (active).
With `C[C@@H](N)c1ccc(C(=O)Nc2ccnc3[nH]ccc23)cc1` the growth was 50% (inactive).
With `NC(=O)c1c(OCc2c(F)cc(Br)cc2F)nsc1NC(=O)NCCCCN1CCCC1` the growth was -38.1% (active).
With `CC(=O)OC(C(=O)c1ccccc1)c1ccccc1` (stereo unspecified) the growth was 107% (inactive).
In the case of `O=C1NC(=O)[C@@H](c2cn3c4c(cccc24)CCC3)[C@@H]1c1c[nH]c2ccccc12`, the growth was 34.1% (inactive).
For `CCN(CC)c1cc2oc3cc(N)cc(=N)c-3nc2cc1C`, the growth was 26.7% (inactive).
For `CC(=O)C1CC(C)CCC1C(C)C` (stereo unspecified), the growth was 80.2% (inactive).
`CCN1CCN(Cc2ccc(-c3cc4c(N[C@H](C)c5ccccc5)ncnc4[nH]3)cc2)CC1` was tested, and the growth was 30.3% (inactive).
`O=c1[nH]c([C@@H]2CCCN2)nc2c1oc1ccc(Cl)cc12` was tested, and the growth was 67.3% (inactive).
`C=CC(=O)Nc1cccc(Oc2nc(Nc3ccc(N4CCN(C)CC4)cc3)nc3ccsc23)c1` was tested, and the growth was -58% (active).
For `CCS(=O)(=O)N1CCN(c2ccc(Nc3ncc(C(N)=O)c(NC4CC4)n3)cc2)CC1`, the growth was 69.6% (inactive).
`O=C(COc1ccc(/C=C2\Cc3ccc(Cl)cc3C2=O)cc1)Nc1nccs1` was tested, and the growth was 92.2% (inactive).
With `CC(C)(C)c1cnc(CSc2cnc(NC(=O)C3CCNCC3)s2)o1` the growth was 6.82% (active).
For `CS(=O)(=O)CCNCc1ccc(-c2ccc3ncnc(Nc4ccc(OCc5cccc(F)c5)c(Cl)c4)c3c2)o1`, the growth was -62.8% (active).
For `Cc1cc(O)cc(-c2c(-c3ccnc(-c4cccnc4)c3)cnn2C)c1`, the growth was 60.2% (inactive).
With `CN1CCN(c2nc(C3=C(c4c[nH]c5ccccc45)C(=O)NC3=O)c3ccccc3n2)CC1` the growth was 70.6% (inactive).
With `CC(=O)NCC(=O)N1[C@@H]2CC[C@H]1c1ccc(Nc3ncc(C(F)(F)F)c(NC4CCC4)n3)cc12` the growth was 38.1% [2.5 µM] (inactive).
In the case of `Cc1cc([C@@H](C)Nc2ccccc2C(=O)O)c2nc(N3CCOCC3)cc(=O)n2c1`, the growth was 60.3% (inactive).
With `Cc1cc(Oc2ccccc2)ccc1Nc1ncnc2ccc(-c3cnc(Cl)c(NS(C)(=O)=O)c3)cc12` the growth was 17.4% (inactive).
For `CCN(CC)CCNC(=O)c1c(C)[nH]c(/C=C2\C(=O)Nc3ccc(F)cc32)c1C`, the growth was 0.117% (active).
With `O=C(Nc1cnn2ccc(N3CCC[C@@H]3c3cc(F)ccc3F)nc12)N1CC[C@H](O)C1` the growth was 88.2% (inactive).
With `COc1ccc(F)c(F)c1C(=O)c1cnc(NC2CCN(S(C)(=O)=O)CC2)nc1N` the growth was 2.97% (active).
In the case of `CN1C/C=C\CCOc2cccc(c2)-c2ccnc(n2)Nc2cccc(c2)C1`, the growth was -38.6% (active).
